For the experiment, the target named is T1, Protein deacetylase HDAC6 (Homo sapiens) (UniProt Q9UBN7).
T1 sequence (whole entry): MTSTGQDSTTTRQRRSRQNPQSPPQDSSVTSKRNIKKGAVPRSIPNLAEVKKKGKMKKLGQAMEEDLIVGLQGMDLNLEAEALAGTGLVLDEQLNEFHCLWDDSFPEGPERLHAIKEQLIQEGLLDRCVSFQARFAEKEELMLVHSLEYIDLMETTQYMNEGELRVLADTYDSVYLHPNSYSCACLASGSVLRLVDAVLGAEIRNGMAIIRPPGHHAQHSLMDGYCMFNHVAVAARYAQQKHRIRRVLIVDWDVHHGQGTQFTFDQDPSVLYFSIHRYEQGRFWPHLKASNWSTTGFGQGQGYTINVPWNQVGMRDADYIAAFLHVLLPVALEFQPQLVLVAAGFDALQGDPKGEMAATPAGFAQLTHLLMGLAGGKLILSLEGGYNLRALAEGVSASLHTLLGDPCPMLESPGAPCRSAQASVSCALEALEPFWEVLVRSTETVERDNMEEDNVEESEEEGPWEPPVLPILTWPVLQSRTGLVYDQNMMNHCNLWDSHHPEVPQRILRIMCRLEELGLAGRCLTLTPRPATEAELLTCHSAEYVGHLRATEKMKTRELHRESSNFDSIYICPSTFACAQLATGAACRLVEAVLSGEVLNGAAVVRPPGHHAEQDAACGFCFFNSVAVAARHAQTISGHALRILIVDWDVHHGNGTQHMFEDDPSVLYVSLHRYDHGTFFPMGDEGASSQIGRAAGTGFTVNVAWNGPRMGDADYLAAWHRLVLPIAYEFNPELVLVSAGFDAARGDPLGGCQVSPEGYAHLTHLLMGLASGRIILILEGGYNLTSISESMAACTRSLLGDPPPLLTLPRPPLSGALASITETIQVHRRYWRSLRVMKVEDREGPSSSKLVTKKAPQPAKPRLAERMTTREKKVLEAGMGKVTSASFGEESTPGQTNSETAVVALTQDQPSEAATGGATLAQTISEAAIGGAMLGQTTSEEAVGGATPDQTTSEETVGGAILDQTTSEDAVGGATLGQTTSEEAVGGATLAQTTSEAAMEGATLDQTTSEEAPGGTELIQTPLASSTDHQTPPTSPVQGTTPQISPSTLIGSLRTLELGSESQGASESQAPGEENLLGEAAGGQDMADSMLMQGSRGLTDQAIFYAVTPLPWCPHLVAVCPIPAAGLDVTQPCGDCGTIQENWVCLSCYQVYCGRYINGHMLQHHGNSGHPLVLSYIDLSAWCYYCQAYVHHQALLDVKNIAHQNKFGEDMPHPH
The conditions noted are these: at 10 µM.

Structures are written as SMILES. Out of some 5,600 compounds screened, about 390 (7%) showed an effect of 50% or more. This excerpt belongs to a sample that is enriched for strong results. Non-standard residues stand in square brackets, D forms with d. Residues, ends and D or L forms follow the SMILES beside them.

As usually defined, the inhibition is the change of the read-out against control, counted positive when it falls. Turning to `CC1(N)CCN(c2cnc(-c3cccc(Cl)c3Cl)c(N)n2)CC1`, the inhibition is 21.6%.

`COc1cccc(-c2ccc(NC(=O)C3=C(C(=O)O)CCC3)c(F)c2)c1`: the inhibition is 43.2%.

As to `O=C1NC(=O)C(c2ccccc2[N+](=O)[O-])=C1Nc1ccc(O)c(Cl)c1`, the inhibition is 3.99%.

On to `CC/C(=C(\c1ccc(O)cc1)c1ccc(OCCNC)cc1)c1ccccc1`, for which the inhibition came to -4.99%.

`O=C(CCCCCCC(=O)NO)NO`: the inhibition came out at 99.2%.

For the compound `CCN(CC)CCOC(=O)C(Cc1cccc2ccccc12)CC1CCCO1` (stereo unspecified), the inhibition came to 2%.

As to `CCc1[nH]c(=O)[nH]c1C(=O)c1ccncc1`, the inhibition is -6.73%.

Take `O=C1c2ccccc2C(=O)C1c1ccc(Br)cc1`: the inhibition came out at 95.5%.

As to `COc1ccc(/C=C/C(=O)Nc2ccccc2C(=O)O)cc1OC`, the inhibition came out at 40.8%.

`O=C(Nc1ccc(N2CCC(C(=O)N3CCOCC3)CC2)cc1)c1cnc(Oc2ccccc2)nc1`: the inhibition came out at 3.27%.

On to `O=C1C[C@@H](c2ccccc2)Oc2cc(O)cc(O)c21`, for which the inhibition worked out at 50.7%.

Take `N=C(Nc1ccc(I)cc1)NC1C2CC3CC(C2)CC1C3` (stereo unspecified): the inhibition was found to be 1.97%.

Take `Cc1cc(SCc2sc(-c3ccc(C(F)(F)F)cc3)nc2C)ccc1OCC(=O)O`: the inhibition is 46.6%.

Turning to `CC(=O)SCC(Cc1ccccc1)C(=O)NCC(=O)OCc1ccccc1` (stereo unspecified), the inhibition is 3.61%.

As for `O=[N+]([O-])c1cnc(Sc2nnc(O)n2-c2ccc3c(c2)OCCO3)s1`, the inhibition came to 11.2%.

Regarding `CN1CCC(Nc2ncc3ncnc(Nc4ccc(F)c(Cl)c4)c3n2)CC1`, the inhibition was found to be 20.6%.

`CCCOc1ccc(Br)cc1-c1cc(-c2ccc(Cl)cc2)[nH]c1-c1ccncc1`: the inhibition turned out to be 4.47%.

For the compound `COc1ccc2[nH]c3c(-c4cccc5ccccc45)nccc3c2c1`, the inhibition was 9.67%.

`O=C(O)CCc1nc2ccccc2[nH]1`: the inhibition was found to be 10.6%.

In the case of `COc1ccc(/C=C/C(=O)O)cc1`, the inhibition is -4.93%.

As for `Nc1ccc2ncnc(NCCc3ccc(Oc4ccccc4)cc3)c2c1`, the inhibition was 58%.

`Cc1sc2c(c1C)C(c1ccc(Cl)cc1)=N[C@@H](CC(=O)Nc1ccc(OCCOCCOCCOCCNc3cccc4c3C(=O)N(C3CCC(=O)NC3=O)C4=O)cc1)c1nnc(C)n1-2` (stereo partly specified): the inhibition was 9.19%.

Take `C[C@H]1[C@H](C)CC[C@]2(C(=O)O)CC[C@]3(C)C(=CC[C@@H]4[C@@]5(C)C[C@@H](O)[C@H](O)[C@@](C)(CO)[C@@H]5CC[C@]43C)[C@H]12`: the inhibition worked out at -0.26%.

In the case of `Cc1ccc2c(=O)c3ccccc3n(CCCN)c2c1C`, the inhibition worked out at 6.54%.

For the compound `COc1cc(C(=O)NCc2ccc(OCCN(C)C)cc2)cc(OC)c1OC`, the inhibition was determined as 6.33%.

With `COC(=O)Nc1nc2cc(SC(C)C)ccc2[nH]1`, the inhibition came to 79.4%.

As to `CN(C)CCCN1c2ccccc2CCc2ccc(Cl)cc21`, the inhibition was 7.48%.

For the compound `COc1cc(C[C@H]2c3cc(OC)c(OC)cc3CCN2C)c(Oc2cc3c(cc2OC)-c2c(OC)c(OC)cc4c2[C@H](C3)N(C)CC4)cc1OC`, the inhibition came out at 33.6%.

As to `C/C(=C\CNc1ncnc2[nH]cnc12)CO`, the inhibition is 5.74%.

Turning to `CCCCc1nc2cc(/C=C/C(=O)NO)ccc2n1CCN(CC)CC`, the inhibition is 102%.

In the case of `FC(F)(F)c1cccc(-c2noc(-c3cc(-c4ccccc4)c(C(F)(F)F)s3)n2)c1`, the inhibition is 18.5%.

Consider `C/C=C(/C(=C/C)c1ccc(O)cc1)c1ccc(O)cc1`, for which the inhibition was 0.77%.

With `COCCNC(=O)Cn1cnc([N+](=O)[O-])n1`, the inhibition amounted to 6.28%.

`CN1CCN(CC/C=C2/c3ccccc3Sc3ccc(S(=O)(=O)N(C)C)cc32)CC1`: the inhibition is 30.4%.

As to `N[C@H]1C[C@@H]1c1ccc(-c2cccc(O)c2)cc1`, the inhibition was found to be 77.4%.

As to `COc1cc(/C=C/c2ccc(OC)cc2OC)cc(OC)c1`, the inhibition was 86.2%.

For `COc1ccccc1S(=O)(=O)Nc1ccc2c(c1)CN(C)C(=O)N2`, the inhibition is -9.44%.

Turning to `Cc1onc(-c2c(Cl)cccc2Cl)c1C(=O)N[C@@H]1C(=O)N([C@@H](C(=O)O)C(C)(C)C)[C@@H]1S`, the inhibition was -9.26%.

Consider `Nc1cc(F)ccc1NC(=O)/C=C/c1cnn(C/C=C/c2ccccc2)c1`, for which the inhibition amounted to 12.4%.

With `N=C(N)NCCC[C@@H](N)C(=O)N[C@@H](CCCNC(=N)N)C(=O)N1CCC[C@H]1C(=O)N1C[C@H](O)C[C@H]1C(=O)NCC(=O)N[C@@H](Cc1cccs1)C(=O)N[C@@H](CO)C(=O)N1Cc2ccccc2C[C@@H]1C(=O)N1[C@H](C(=O)N[C@@H](CCCNC(=N)N)C(=O)O)C[C@@H]2CCCC[C@@H]21`, the inhibition was 31.7%.

`COc1cc2c(NC3CCN(C(C)C)CC3)nc(N3CCC(F)(F)CC3)nc2cc1OCCCN1CCCC1`: the inhibition came out at -5.91%.

As for `Nc1nc2c(c(N3CCNCC3)n1)CCC1=C2[C@@H]2CCCC[C@@H]2O1`, the inhibition is -3.26%.

For the compound `Nc1c2c(nc3c1CCC3)CCCC2`, the inhibition is 13%.

With `Nc1ccncc1N`, the inhibition was 42.8%.

For `COc1ccc(-c2cc(=O)c3c(O)cc(O)cc3o2)cc1O`, the inhibition is 92.8%.

In the case of `Cc1c(Nc2ncccc2C(=O)O)cccc1C(F)(F)F`, the inhibition came out at 89.7%.

In the case of `CC(=O)NCC(=O)N[C@H](CCC(=O)O)C(=O)O` (Ac-Gly-[dE]-OH), the inhibition was found to be 1.3%.

Regarding `COc1ccc(-c2cc(=O)c3c(O)c(OC)c(O)cc3o2)cc1OC`, the inhibition was determined as 85.7%.

Consider `CC(C)[C@H](C(=O)Nc1ccc(C(=O)NO)cc1)c1ccccc1`, for which the inhibition came to 101%.

As to `CC1(C)N=C(N)N=C(N)N1OCCCOc1cc(Cl)c(Cl)cc1Cl`, the inhibition worked out at 12%.

Consider `N[C@@H](Cc1ccc(B(O)O)cc1)C(=O)O`, for which the inhibition worked out at 0.83%.

Values taken from ChEMBL document CHEMBL4808148, “HDAC6 screening dataset using tau-based substrate in an enzymatic assay yields selective inhibitors and activators” (2021).
